Reference: PubChem BioAssay (EPA / NIEHS)
Several values for one entry are separate records, joined by “and”; a condition that tells them apart may be missing. Equal values may be shown once. Where a structure was tested more than once in an assay, its records may differ in their call. Activity calls are given as the source filed them. The calls were made as follows: active = hit-call score of the fitted dose curve at least 0.9, where 1 is the maximum; inactive = score below 0.9.

read-out: Signal transducer and activator of transcription 3 (Homo sapiens) (UniProt P40763); experiment: LTEA_HepaRG_STAT3: Life Technologies and Expression Analysis (LTEA) Assay for Signal transducer and activator of transcription (STAT3) using HepaRG (AID 2283529); conditions: mRNA level, 48 h; actives raise or lower the signal
Outline: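 HepaRG, 48 h exposure, 8-pt half-log series (top 100 uM), 0.5% DMSO vehicle, duplicates. Readout: STAT3 transcript by Fluidigm qRT-PCR, housekeeping-normalized; bidirectional fit vs DMSO baseline.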

Chain of Signal transducer and activator of transcription 3 (Homo sapiens) (P40763 whole entry, looked up): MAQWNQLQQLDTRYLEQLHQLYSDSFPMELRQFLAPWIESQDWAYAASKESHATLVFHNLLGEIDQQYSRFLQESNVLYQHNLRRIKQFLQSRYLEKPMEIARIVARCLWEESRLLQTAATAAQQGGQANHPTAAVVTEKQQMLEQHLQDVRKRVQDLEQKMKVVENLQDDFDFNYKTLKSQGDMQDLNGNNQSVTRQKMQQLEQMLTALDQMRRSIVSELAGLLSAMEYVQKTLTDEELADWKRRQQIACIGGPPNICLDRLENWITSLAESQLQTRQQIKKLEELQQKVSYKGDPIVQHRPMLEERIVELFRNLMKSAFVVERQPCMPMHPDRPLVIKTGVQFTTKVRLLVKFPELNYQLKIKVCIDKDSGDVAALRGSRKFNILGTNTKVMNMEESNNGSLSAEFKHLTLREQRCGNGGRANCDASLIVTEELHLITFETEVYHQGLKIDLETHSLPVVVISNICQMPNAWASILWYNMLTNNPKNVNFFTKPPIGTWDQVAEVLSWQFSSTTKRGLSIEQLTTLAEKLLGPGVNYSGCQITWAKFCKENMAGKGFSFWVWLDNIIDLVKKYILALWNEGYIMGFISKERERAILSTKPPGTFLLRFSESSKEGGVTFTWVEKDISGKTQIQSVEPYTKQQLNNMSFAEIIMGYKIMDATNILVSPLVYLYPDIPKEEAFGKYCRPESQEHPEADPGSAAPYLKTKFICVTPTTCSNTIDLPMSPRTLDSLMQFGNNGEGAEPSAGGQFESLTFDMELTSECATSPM

Compound	AC50	outcome
CC1(c2ccc(Oc3ccccc3)cc2)OC(=O)N(Nc2ccccc2)C1=O (stereo unspecified)	50.2 µM (active)	–
CC(C)N(C(=O)COc1nnc(C(F)(F)F)s1)c1ccc(F)cc1	–	inactive
O=S(=O)(O)C(F)(F)C(F)(F)C(F)(F)C(F)(F)C(F)(F)C(F)(F)C(F)(F)C(F)(F)F	–	inactive
CCOCN(C(=O)CCl)c1c(C)cccc1CC	–	inactive
CC(C)(C)C(O)C(Oc1ccc(Cl)cc1)n1cncn1 (stereo unspecified)	–	inactive
Oc1ccc(Cl)cc1Cc1ccccc1	–	inactive
CCN(CC)C(=O)SCc1ccc(Cl)cc1	–	inactive
CCC(C)(C)C(=O)OC1=C(c2ccc(Cl)cc2Cl)C(=O)OC12CCCCC2	–	inactive
O=S1OCC2C(CO1)C1(Cl)C(Cl)=C(Cl)C2(Cl)C1(Cl)Cl (stereo unspecified)	–	inactive
CNC(=O)Oc1ccccc1OC(C)C	–	inactive
Oc1cc(Cl)ccc1Oc1ccc(Cl)cc1Cl	–	inactive
CC1(C)C(C=C(Cl)Cl)C1C(=O)OC(C#N)c1ccc(F)c(Oc2ccccc2)c1 (stereo unspecified)	–	inactive
CCC(C)Nc1c([N+](=O)[O-])cc(C(C)(C)C)cc1[N+](=O)[O-] (stereo unspecified)	–	inactive
COP(=S)(OC)Oc1ccc(SC)c(C)c1	–	inactive
CCOC1Oc2ccc(OS(C)(=O)=O)cc2C1(C)C (stereo unspecified)	21.4 µM (active)	–
N#Cc1c(Cl)c(Cl)c(Cl)c(C#N)c1Cl	–	inactive
O=[N+]([O-])/N=C1\NCCN1Cc1ccc(Cl)nc1	20.1 µM (active)	–
C[C@H]1[C@H](c2ccc(Cl)cc2)SC(=O)N1C(=O)NC1CCCCC1	–	inactive
CN1CSC(=S)N(C)C1	–	inactive
COP(=S)(OC)Oc1ccc([N+](=O)[O-])cc1	–	inactive
O=C1c2ccccc2C(=O)N1SC(Cl)(Cl)Cl	–	inactive
C#CCN1C(=O)COc2cc(F)c(N3C(=O)C4=C(CCCC4)C3=O)cc21	–	inactive

read-out: solute carrier (SLCO1B1), SLCO1B1 (gene 10599); experiment: LTEA_HepaRG_SLCO1B1: Life Technologies and Expression Analysis (LTEA) Assay for solute carrier (SLCO1B1) using HepaRG (AID 2283530); conditions: mRNA level, 48 h; actives raise or lower the signal
Outline: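 Differentiated human HepaRG cells were exposed for 48 h in serum-free induction medium to eight half-log concentrations, top 100 uM, in 0.5% DMSO. SLCO1B1 mRNA was measured by qRT-PCR, normalized to ACTB, GAPDH and POLR2A, and fitted bidirectionally against DMSO.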

Compound	AC50	outcome
CC1(c2ccc(Oc3ccccc3)cc2)OC(=O)N(Nc2ccccc2)C1=O (stereo unspecified)	30.6 µM (active)	–
CC(C)N(C(=O)COc1nnc(C(F)(F)F)s1)c1ccc(F)cc1	–	inactive
O=S(=O)(O)C(F)(F)C(F)(F)C(F)(F)C(F)(F)C(F)(F)C(F)(F)C(F)(F)C(F)(F)F	93.1 µM (active) and 79 µM (active) and 77.6 µM (active)	inactive
CCOCN(C(=O)CCl)c1c(C)cccc1CC	81.3 µM (active)	–
CC(C)(C)C(O)C(Oc1ccc(Cl)cc1)n1cncn1 (stereo unspecified)	–	inactive
Oc1ccc(Cl)cc1Cc1ccccc1	81.5 µM (active)	inactive
CCN(CC)C(=O)SCc1ccc(Cl)cc1	–	inactive
CCC(C)(C)C(=O)OC1=C(c2ccc(Cl)cc2Cl)C(=O)OC12CCCCC2	–	inactive
O=S1OCC2C(CO1)C1(Cl)C(Cl)=C(Cl)C2(Cl)C1(Cl)Cl (stereo unspecified)	20.8 µM (active)	–
CNC(=O)Oc1ccccc1OC(C)C	–	inactive
Oc1cc(Cl)ccc1Oc1ccc(Cl)cc1Cl	–	inactive
CC1(C)C(C=C(Cl)Cl)C1C(=O)OC(C#N)c1ccc(F)c(Oc2ccccc2)c1 (stereo unspecified)	–	inactive
CCC(C)Nc1c([N+](=O)[O-])cc(C(C)(C)C)cc1[N+](=O)[O-] (stereo unspecified)	–	inactive
COP(=S)(OC)Oc1ccc(SC)c(C)c1	–	inactive
CCOC1Oc2ccc(OS(C)(=O)=O)cc2C1(C)C (stereo unspecified)	73.6 µM (active)	–
N#Cc1c(Cl)c(Cl)c(Cl)c(C#N)c1Cl	–	inactive
O=[N+]([O-])/N=C1\NCCN1Cc1ccc(Cl)nc1	50 µM (active)	–
C[C@H]1[C@H](c2ccc(Cl)cc2)SC(=O)N1C(=O)NC1CCCCC1	60.7 µM (active)	–
CN1CSC(=S)N(C)C1	–	inactive
COP(=S)(OC)Oc1ccc([N+](=O)[O-])cc1	–	inactive
O=C1c2ccccc2C(=O)N1SC(Cl)(Cl)Cl	–	inactive
C#CCN1C(=O)COc2cc(F)c(N3C(=O)C4=C(CCCC4)C3=O)cc21	–	inactive
